Assay outcomes (PubChem)
Rows were chosen to be rich in hits. Some 3.5% of all compounds tested hit in one or more screens of this group.
FBW7 act = human FBW7 E3 ligase activation, primary screen | normalized activity (activation), % at 26.1 µM | 0.13% of 650,000 active | AlphaScreen FBW7–phospho-cyclin E peptide binding, activator screen; in the data active means normalized activity above about 1.9%;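 further: purified mutant Fbw7 with reduced substrate affinity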
MITF primary = inhibitors of human MITF; O75030; AlphaScreen MITF homodimerization, bead proximity signal; inhibition, % at 2.6 µM; 0.91% of 650,000 active; in the data active means inhibition above about 50%;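 further: 0% = vehicle wells with protein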
TEAD-YAP block = TEAD-YAP interaction inhibition; HEK-TIYL cells, TEAD-Gal4/YAP UAS-luciferase luminescence; inhibition, % at 9.12 µM; 1.4% of 640,000 active; in the data active means inhibition above about 32%;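 further: 0% = median of test compound wells and 100% = reference inhibitor wells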
GPR151 ag = activates the human receptor GPR151. PathHunter beta-arrestin GPR151 cells, luminescence. 1% of 650,000 active. activation, % at 11.2 µM; in the data active means activation above about 4.9%;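 further: 0% = median of compound wells and 100% = cells with positive control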
GPR151 confirm = confirmation of human GPR151 activators; shares compounds with GPR151 ag; GPR151 PathHunter beta-arrestin cells, luminescence, 90 min; % of EA-reagent control over plate median; activation, % at 11.2 µM; 6,700 tested, under 10 active; AID 1508609;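 active means mean percent activation across replicates above the confirmation screen cutoff of 4.91%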
GPR119 ag = counter-screen for GPR151 activators: effect on human GPR119; 0.3% of 6,700 active; GPR119 PathHunter beta-arrestin cells, luminescence, 90 min; 0 = compound-well median, 100 = enzyme-acceptor control; shares compounds with GPR151 ag; activation, % at 11.2 µM;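 active means mean percent activation in the counterscreen above 29.09%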;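 further: counterscreen on off-target GPR119 to flag nonselective hits from the GPR151 activator screen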
The depositor's hits bear a star; / = no result given; ! = not confirmed by another sample.

SMILES | FBW7 act | MITF primary | TEAD-YAP block | GPR151 ag | GPR151 confirm | GPR119 ag
COc1ccccc1NC(=O)Cn1c(=O)n(Cc2ccccc2)c(=O)c2cccnc21 | 0 | -1 | 9 | 5.2* | -1 | -2
CCOc1cc(C(NC(=O)C(C)C)c2cc([N+](=O)[O-])c3cccnc3c2O)ccc1O (stereo not drawn) | -1 | 35 | 9 | 1 | / | /
Cc1cc(OCc2nc(-c3ccc(NC(=O)c4ccc(Br)o4)cc3)no2)ccc1Cl | 0 | -5 | -15 | 1 | / | /
O=C(c1cc2ccccc2oc1=O)N1CCN(c2ccccc2)CC1 | 0 | 9 | -26 | 6.3* | 0 | 5
COc1ccccc1-n1c(-c2ccc(NS(C)(=O)=O)cc2)n[nH]c1=S | 0 | 2 | -9 | 6.5* | -1 | -6
CCCCC(=O)NC(c1ccccc1)c1ccc2cccnc2c1O (stereo not drawn) | -1 | 41 | 9 | -2 | / | /
CCOc1cccc(NC(=O)/C(C#N)=C\c2ccc(OCC(=O)O)c(Br)c2)c1 | 0 | -9 | 4 | 6.1* | -1 | -9
COCCCNC(=O)/C(C#N)=C/c1cc(C)n(-c2ccc(C)cc2)c1C | 0 | 10 | 5 | 0 | / | /
Cc1ccc(N=c2scc(-c3ccc(Br)cc3)n2-c2ccc(C)cc2)cc1 | 0 | -5 | -3 | 0 | / | /
c1ccc(Cn2cc(-c3ccc(Nc4nccc(-c5cncc(N6CCOCC6)c5)n4)cc3)cn2)cc1 | 0 | 2 | 31 | 6.8* | 1 | 24
O=C(CSc1nc2[nH]ncc2c(=O)n1-c1ccc(Cl)cc1)Nc1ccc(Cl)cc1 | 0 | 17 | 14 | 0 | / | /
Cc1ccc2occ(CN3CCN(c4ccccc4)CC3)c(=O)c2c1 | 0 | 23 | -3 | 3 | / | /
Cc1ccc(Oc2nc3ccccn3c(=O)c2/C=C(\C#N)C(=O)NCCCOC(C)C)cc1 | 1 | 24 | 8 | -8 | / | /
CCCCNc1nc2ccccc2c2nc(-c3cccnc3)nn12 | 0 | 6 | 4 | 1 | / | /
O=C(CN1C(=O)C2C3CCC(C3)C2C1=O)Nc1ccc(-n2cnnn2)cc1 (stereo not drawn) | 0 | 5 | 1 | 5.1* | 1 | 6
CCOc1ccccc1N1CCN(C(=O)Nc2ccc(OC)c(OC)c2)CC1 | 0 | -2 | -1 | 7.8* | -1 | -18
N[C@@H]1CONC1=O | 0 | -12 | -6 | 6.7*! | 0 | -7
COC(=O)c1cccc(NC(=O)C2COc3ccccc3O2)c1 (stereo not drawn) | 0 | -12 | -49 | 5.0* | -1 | -12
N#CCCN(C(=O)COC(=O)c1ccc(Cl)cc1N)c1ccccc1 | 0 | -4 | -1 | 1 | / | /
CCN(CC)c1nc(NCCO)nc(N2CCN(c3ccccn3)CC2)n1 | 0 | 14 | 5 | 7.6* | 0 | -4
COc1ccc(Cn2ccn(Cc3ccc(F)cc3)c(=O)c2=O)cc1 | 1 | 9 | 4 | 13* | 1 | 2
COC(=O)CN/N=C/c1ccc([N+](=O)[O-])cc1[N+](=O)[O-] | 0 | 7 | 2 | 7.6* | 1 | 12
O=C1CCCN1CCCNc1nccc(NC2CC2)n1 | 0 | -11 | -10 | 5.5* | 0 | -4
Cn1c(=O)c2c(SCC(=O)N3CCOCC3)nc(-c3cccc(F)c3)nc2n(C)c1=O | 1 | 4 | 14 | 2 | / | /
COc1ccc(-c2noc(-c3nnn(-c4ccc(C)cc4C)c3N)n2)cc1 | 0 | -1 | -4 | 0 | / | /
C=CCNS(=O)(=O)c1cc(C(=O)Nc2ccc(OCC)cc2)ccc1F | 0 | 7 | 26 | 5.7* | 0 | -1
Cc1ccc(S(=O)(=O)C(CNS(=O)(=O)c2ccccc2)c2cccs2)cc1 (stereo not drawn) | 0 | 21 | 5 | 0 | / | /
O=C1NC2(CCc3ccccc3C2)C(=O)N1CN1CCN(Cc2ccc3c(c2)OCO3)CC1 (stereo not drawn) | 0 | 5 | 9 | 8.3* | 0 | -1
COc1ccc(C(=O)N2CCN(Cc3ccc4ccccc4c3)CC2)cc1 | -1 | 47 | 36* | 7.7* | 1 | -1
